Data as given in ChEMBL document CHEMBL4296182, “CO-ADD screening of NIH NCI Diversity Set V”.
For part of these data: Entries with a potency or affinity are not part of this list.

Assays:
[1] = test system: Staphylococcus aureus; assay: Antibacterial activity against Staphylococcus aureus MRSA ATCC 43300 (CO-ADD:GP_020); MIC in CAMBH media using NBS plates, by Resazurin F(560/590); format: functional; conditions: Concentration 20 uM, ASSAY_TEST Inhibition of Bacterial Growth, detection method Resazurin, Fluorescence (ex560/em590), MEDIA CAMHB, plate type 384well, CORNING #3640, time 18 hr
[2] = test system: Acinetobacter baumannii; assay: Antibacterial activity against Acinetobacter baumannii ATCC 19606 (CO-ADD:GN_034); MIC in CAMBH media using NBS plates, by Resazurin F(560/590); format: functional; conditions: Concentration 20 uM, ASSAY_TEST Inhibition of Bacterial Growth, detection method Resazurin, Fluorescence (ex560/em590), MEDIA CAMHB, plate type 384well, CORNING #3640, time 18 hr
[3] = test system: Escherichia coli; assay: Antibacterial activity against Escherichia coli ATCC 25922 (CO-ADD:GN_001); MIC in CAMBH media using NBS plates, by Resazurin F(560/590); format: functional; conditions: Concentration 20 uM, ASSAY_TEST Inhibition of Bacterial Growth, detection method Resazurin, Fluorescence (ex560/em590), MEDIA CAMHB, plate type 384well, CORNING #3640, time 18 hr
[4] = test system: Klebsiella pneumoniae; conditions: Concentration 20 uM; ASSAY_TEST Inhibition of Bacterial Growth; detection method Absorption (OD600); MEDIA CAMHB; plate type 384well; NBS; CORNING #3640; time 18 hr
[5] = test system: Candida albicans; conditions: 20 µM
[6] = test system: Cryptococcus neoformans; conditions: Concentration 20 uM; ASSAY_TEST Inhibition of Fungal Growth; detection method Resazurin; Absorption (OD600-OD570); plate type 384well; NBS; CORNING #3640

SMILES	Inhibition [1]	Inhibition [2]	Inhibition [3]	Inhibition [4]	Inhibition [5]	Inhibition [6]
Clc1[nH]cnc2nccc1-2	1.4%	-14.17%	0.3%	29.26%	1.22%	-2.5%
CS(=O)(=O)Nc1nc2ccccc2[nH]1	10.98%	4.83%	-1.14%	15.79%	3.39%	-3.84%
Cc1cc(NC(=O)c2ccccc2)nc(C)n1	8.84%	-8.03%	12.79%	3.38%	0.88%	-15.88%
NCC(=O)Nc1ccc(Cl)cc1C(=O)c1ccc[nH]1	-7.1%	-14.48%	6.3%	6.27%	1.44%	-13.13%
Cc1nc2ccc(N)nc2nc1C	15.94%	-14.31%	16.52%	12.13%	-1.28%	-2.36%
C[C@]12CC[C@@H]3c4ccc(OCC(=O)O)cc4CC[C@H]3[C@@H]1CCC2=O	9.17%	-16.81%	9.71%	8.63%	3.7%	-16.24%
CCN1CCCCC(=N\O)/C(=N/O)CCCC1	-0.99%	-8.24%	1.26%	23.74%	-0.06%	-7.99%
CSc1nc(O)nnc1Sc1ccccc1	-5.45%	-15.47%	6.74%	7.57%	13.4%	-16.19%
C=CCc1ccccc1OCC(=O)O	3.16%	-9.95%	10.02%	15.59%	5.01%	1.51%
CN(C)S(=O)(=O)c1ccc(N)c([N+](=O)[O-])c1	-6.85%	12.87%	8.14%	9.42%	1.38%	-8.3%
CC(=O)OC1C=CCC2C(=O)c3cccc(O)c3C(O)C12 (stereo unspecified)	-1.42%	-10.27%	6.95%	7.69%	6.66%	-16.38%
O=C1Nc2ccccc2C1(c1ccc(O)cc1)c1ccc(O)cc1 [OXYPHENISATINE]	24.64%	-10.84%	13.68%	5.85%	2.96%	-4.24%
CN(C)c1ccc(/C=C(\C#N)C(=O)c2ccccc2)cc1	3.86%	-12.37%	8.74%	11.84%	4.91%	-12.58%
O=NC1=C(c2cccc([N+](=O)[O-])c2)Nc2ccccc2S1	0.76%	0.77%	-6.48%	32.11%	13.1%	-8.32%
Cc1c([N+](=O)[O-])oc2c1C(=O)NCCC2	15.45%	5.11%	5.84%	9.17%	2.94%	-11.37%
O=[N+]([O-])c1cc2cccnc2c2ncccc12	-17.5%	-9.82%	9.62%	9.1%	0.77%	-9.49%
CCOC(=O)c1nnsc1-c1ccc(-c2snnc2C(=O)OCC)cc1	4.36%	3.04%	-11.2%	29.27%	6.68%	-3.34%
CCOC(=O)c1nc(O)c2c3c(sc2n1)CCCC3	16.28%	-13.3%	15.58%	5.02%	10%	-8.42%
CC(C)(CO)N1CCN(C(S)=Nc2ccccc2)CC1	-0.05%	2.01%	-1.36%	29.13%	8.13%	-5.08%
CS(=O)(=O)O.Cc1cc2c(cc1[N+](=O)[O-])NC(CNC(C)C)CC2 (stereo unspecified)	12.97%	12.49%	3.18%	6.82%	-0.29%	-5.85%
Cc1cc2cc3c(=O)[nH]c(=O)cc-3n(CC(O)C(O)C(O)CO)c2cc1C (stereo unspecified)	10.31%	8.52%	-0.29%	10.28%	-1.58%	-7.62%
